From PubChem
SMN2 splice enh: SMN2 splice variant enhancement | HEK293 SMN2-luciferase splicing reporter, luminescence, 30-36 h | Potency, µM (doses to about 46.1 µM), for inactives: at the top dose activity change, positive = activation, actives largely listed as activators | 210,000 tested, 2.8% active; also: % of control where 0% means no effect; nearly all actives have a fitted effect of over 55% in size
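qHTS luciferase splicing reporter: luminescence rises when SMN2 exon 7 is included in transfected HEK293 cells. Compound exposure lasted 30-36 h at 37C, with 4.5 mM final sodium butyrate as control, followed by a ONE-Glo read.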
NPC1 promoter act: NPC1 promoter activation; Huh7 NPC1 promoter luciferase reporter, 24 h; Potency, µM (series often up to 9.22 µM), inactives show top-dose activation, usual class: activators; 320,000 tested, 2.4% active; AID 485313; also: % of control where 0% means no effect; nearly all actives have a fitted effect of over 60% in size
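Quantitative HTS used a cell-based reporter: Huh7 cells stably bearing the NPC1 promoter upstream of luciferase were treated with compounds for 24 h, and promoter activation was read as luminescence.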
FLuc counter: firefly luciferase modulation, counter-screen for miR-21 project. P08659. purified FLuc, Km substrates, luminescence inhibition. Potency, µM (titrated, usually from 57.5 µM), without a hit: at the top dose activity change, negative = inhibition, hits mostly inhibitors. 360,000 tested, 6.9% active;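 also: plate controls were vehicle for no effect and reference inhibitor for full effect; nearly all actives have a fitted effect of over 55% in size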
Target sequence (P08659 whole entry, looked up): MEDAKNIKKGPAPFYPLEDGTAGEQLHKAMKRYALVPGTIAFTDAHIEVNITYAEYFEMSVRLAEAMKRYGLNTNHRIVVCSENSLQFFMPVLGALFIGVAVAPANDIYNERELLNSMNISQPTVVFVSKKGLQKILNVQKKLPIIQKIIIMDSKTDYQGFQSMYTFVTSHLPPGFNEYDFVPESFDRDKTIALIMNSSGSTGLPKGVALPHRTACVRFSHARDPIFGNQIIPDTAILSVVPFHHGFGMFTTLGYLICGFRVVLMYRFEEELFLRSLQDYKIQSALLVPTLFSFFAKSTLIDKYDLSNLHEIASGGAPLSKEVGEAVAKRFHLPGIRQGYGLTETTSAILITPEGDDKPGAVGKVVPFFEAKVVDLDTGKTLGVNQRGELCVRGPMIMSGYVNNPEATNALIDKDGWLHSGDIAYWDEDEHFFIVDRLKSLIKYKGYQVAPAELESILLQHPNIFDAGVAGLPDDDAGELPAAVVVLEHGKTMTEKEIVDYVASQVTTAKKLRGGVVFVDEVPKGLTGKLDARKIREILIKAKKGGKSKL
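Purified P. pyralis luciferase, 10 nM final, with Km-level 10 uM D-luciferin and 10 uM ATP in 50 mM Tris acetate pH 7.5, 10 mM Mg acetate, 0.01% Tween-20, 0.05% BSA; 6-point qHTS titration about 60 µM downward; luminescence read.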
Rab9 prom act: activates the Rab9 promoter; Huh7 Rab9 promoter-luciferase reporter, luminescence, 24 h; Potency, µM (series often up to 9.22 µM), inactives show top-dose activation, negative = inhibition, hits mostly activators; 320,000 tested, 2.8% active; also: % of control where 0% means no effect; nearly all actives have a fitted effect of over 60% in size
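Steps: seed 1500 Huh7 Rab9-luc cells per well, rest 2 h at 37 °C; add compound in DMSO; incubate 24 h; add luciferase reagent, 10 min ambient; read luminescence.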
ELG1 genotox: induces genotoxicity in HEK293T cells with luciferase-tagged ELG1; HEK293T ELG1-luciferase reporter, luminescence, 16 h; Potency, µM (doses to about 46 µM), for the others: at the highest dose activity change, positive = activation, most hits filed as activators; 330,000 tested, 1.3% active; also: % of control where 0% means no effect; nearly all actives have a fitted effect of over 60% in size
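Screening used a luciferase reporter fused to human ELG1 in HEK293T cells. Luminescence was read on a CCD plate imager after 16 hr exposure and 30 min ONE-Glo incubation.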
An asterisk follows results filed as active; ? = inconclusive; . = not tested or not shown; [ ] = another dose, or the depositor's remark. An excerpt weighted towards active compounds, which were near 7.4% of everything screened. Calls follow the shape of the dose curve; as a rule, active = well fitted curve in the direction sought with a large enough effect; inconclusive = small, poorly fitted or top-dose-only effect, or another doubt; inactive = no such curve, though single readings can be large; an effect the other way counts as inactive or inconclusive. Potency is read from the fitted curve at half-maximal effect.

SMILES	SMN2 splice enh	NPC1 promoter act	FLuc counter	Rab9 prom act	ELG1 genotox
Cc1ccc(NC(=O)N/C=C/c2ccco2)cc1	14µM*	2.8µM*	?	2.8µM*	?
c1ccc(-c2cnnc(N3CCCCC3)n2)cc1	29%	2.5µM*	11µM*	1.4µM*	?
COc1cc2cc(C(=O)N/N=C/c3ccccc3Cl)[nH]c2cc1OC	.	-4%	17µM*	-3%	-5%
Cc1ccc2[nH]c3c(N4CCOCC4)ncnc3c2c1	-42%	1%	17µM*	3%	6%
COc1ccc(S(=O)(=O)CC(=O)Nc2nnc(C(F)(F)F)s2)cc1	.	-3%	6%	7%	-2%
CCOC(=O)[C@H]1[C@H]2COc3ccc(OC)cc3[C@@H]2N2C(=O)c3cc(OC)c(OC)cc3NC(=O)[C@@]12C	.	-1%	-1%	-3%	11%
COc1ccc(-c2cc3c(=O)n(CC(=O)NCc4cccnc4)ncn3n2)cc1	.	1.6µM*	2.1µM*	3.5µM*	?
C/C(=N\NC(=O)c1nn(C)cc1Br)c1cccc(NC(=O)C(C)(C)C)c1	-7%	-4%	?	-8%	4%
CNC(=O)Nc1cccc2cccnc12	.	-2%	5%	-5%	-1%
CCc1ccc(/C=C2/SC(=S)N(CCC(=O)Nc3cccc(C(=O)O)c3)C2=O)cc1	.	?	2.1µM*	25%	?
Cc1ccnc(NC(=O)COc2ccc3c(c2)CCC3)c1	.	3.2µM*	0.21µM*	2.5µM*	2.1µM*
COc1ccc(N2CC(C(=O)Nc3ccccc3-c3nc(-c4ccc(C)cc4)no3)CC2=O)cc1 (configuration not stated)	.	.	-4%	.	.
Cc1ccccc1CNCCCSc1nnnn1C	.	.	0%	.	.
Cc1ccc(C(=O)OCc2nnc(-c3ccccc3)o2)cc1S(=O)(=O)N1CCOCC1	.	3%	-6%	5%	19%
CCCCOC(=O)c1ccc(NC(=O)C2CCCO2)cc1 (configuration not stated)	8%	28%	?	?	15%
C#CCn1c(=NC(=O)c2sc3ccccc3c2Cl)sc2cc(S(N)(=O)=O)ccc21	0%	-2%	-1%	-3%	-1%
Cc1cc(C(=O)Nc2nc3ccc(S(C)(=O)=O)cc3s2)c(C)o1	5.6µM*	?	0.85µM*	3.2µM*	8.2µM*
C/C(=N\NC(=O)c1ccccc1F)c1cccc(NC(=O)c2ccccc2)c1	.	24%	2.7µM*	11%	?
CCc1nnc(NC(=O)c2cccc(OC)c2)s1	16µM*	3.2µM*	8.5µM*	3.2µM*	?
O=C(NCc1ccc(-c2nc3ccccc3s2)cc1)c1ccco1	14%	?	6µM*	?	14%
CCC(CC)c1nnc(NC(=O)C2COc3ccccc3O2)s1 (configuration not stated)	?	1.6µM*	7.6µM*	1.3µM*	?
COc1cccc(/C=C2\Oc3cc(OCC(=O)N4CCCCC4)ccc3C2=O)c1OC	.	-5%	9.5µM*	-7%	2%
COC(=O)c1c(-c2ccccc2)csc1NC(=O)c1ccco1	-1%	2.8µM*	5.4µM*	?	2.3µM*
C=CCOc1ccccc1CNc1ccc2c(c1)OCCO2	-29%	?	0.85µM*	?	?
COCCNc1nnc(SCC(=O)c2ccc3c(c2)OCO3)s1	3%	15%	-9%	0%	1%
SMILES	SMN2 splice enh	NPC1 promoter act	FLuc counter	Rab9 prom act	ELG1 genotox
O=C(Nc1ccc2c(c1)OCO2)Nc1ccccn1	.	2.8µM*	12µM*	0.89µM*	?
CCN(CC)c1ccc(-c2nn3c(-c4ccccc4OC)nnc3s2)cc1	-41%	-18%	19µM*	-20%	-17%
O=C(O)c1cccnc1Sc1ccc(Br)cc1	.	-7%	-2%	6%	0%
CCn1c(O)c(C=C2N=c3ccccc3=N2)sc1=S	-13%	-1%	2%	1%	0%
O=C(COc1ccccc1Cl)NCCNC(=O)c1ccco1	.	-2%	3%	-1%	23%
CN1CCCN(S(=O)(=O)c2cccc(C#N)c2)CC1	.	0%	1%	2%	-15%
O=C(CSc1nnc(-c2csc3c2CCCC3)o1)Nc1ccccc1	1.8µM*	?	-18%	0.56µM*	0.58µM*
CC1CCc2c(sc(/N=C/c3cccnc3)c2C(N)=O)C1 (configuration not stated)	.	8%	24µM*	2%	17%
C[C@@]12C(=O)NCC(=O)N1[C@@H]1c3cc(Br)ccc3OC[C@@H]1[C@@H]2c1ccccc1	.	.	.	.	-1%
CC(C)(C)c1ccc(C(=O)Nc2ccc(F)cc2)s1	.	0.71µM*	1.2µM*	0.63µM*	2.9µM*
COc1ccc(N/C=C2/Sc3ccccc3NC2=O)cc1	13µM*	?	2.7µM*	?	?
CC1CCCN(C(=O)CNC(=O)c2sc3ccccc3c2Cl)C1 (configuration not stated)	.	?	15µM*	2.5µM*	?
Cc1cc2c(c(CO)c1CCO)C(=O)[C@@H](C)[C@@H]2O	.	.	.	.	-2%
CCCCCn1cnc2sc(-c3ccccc3)cc2c1=O	?	2.5µM*	6.7µM*	2.2µM*	13%
COc1ccc(-c2nc3ccc(Cl)cn3c2Nc2ccc(C)cc2)cc1	10%	.	-6%	.	.
CC1(C)CCCN(Cc2c(O)ccc3c(=O)c(-c4nc5ccccc5s4)c(N)oc23)C1	.	11%	6µM*	?	?
COc1ccc(CCNC(=O)c2cc(C3CC3)nc3c2cnn3C(C)C)cc1	.	1%	0%	-8%	0%
O=c1c2c(-c3ccc([N+](=O)[O-])cc3)ccnc2[nH]n1-c1ccccc1	.	1%	-14%	-3%	1%
Cc1ccc(S(=O)(=O)N2CCOCC2)cc1C(=O)NCC1CCCCC1	.	-3%	-2%	1%	0%
COc1ccc(CC2(CO)CCN(Cc3cccnc3)CC2)cc1	.	-1%	15µM*	?	5%
Cc1ccc(-c2csc(-c3c[nH]c4ccccc34)n2)c(C)c1	21%	?	?	6%	2%
COc1ccc(-c2cc3nc(C4CCN(C(=O)OC(C)(C)C)CC4)c(C(=O)Nc4cc(Cl)cc(Cl)c4)cn3n2)cc1	-5%	.	-3%	.	.
O=C(O)CCNC(=O)/C(=C\C=C\c1ccccc1)NC(=O)c1ccccc1	.	1%	-3%	-3%	-1%
c1ccc(C2=Nc3ccccc3SC2c2nc3ccccc3[nH]2)cc1 (configuration not stated)	?	.	17µM*	.	.
CCn1c(SCC(=O)Nc2nccs2)nnc1-c1ccccn1	.	-3%	2%	6%	1%
CCN(CC)c1cc(-c2ccccc2)ncn1	-4%[1.84 µM]	3%	?	21%	7%
COC(=O)C1=C(CN2CCc3ccccc32)NC(=O)NC1c1cc(C)ccc1C (configuration not stated)	4.5µM*	2%	0%	-9%	-3%
O=C(NCCc1ccccc1)C1CCC(CNS(=O)(=O)c2cccc3cccnc23)CC1 (configuration not stated)	.	16%	-16%	20%	-1%
